A short description of assay [1]: optical density shifts of acrAB sulA E. coli – strain DRC41, OD650, 48 h, E. coli filamentation inducer project, primary screen (AID 1152).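 Note: E. coli MC1000 strain DRC41 lacking acrAB efflux pump and sulA.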 The conditions noted are these: higher = more signal, called active from +8 up or from −8 down.
The nature of assay [2]: probe aLefty1 binding on compound microarray – biochemical, small-molecule microarray, 635/667 nm fluorescence, primary screen (AID 1153).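 Note: score merges spot fluorescence with signal-to-noise ratio from the scanned slide images.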 As to conditions: higher = more signal.
The nature of assay [3]: plasmodial surface anion channel blockers, osmotic lysis – cell-based, P. falciparum Indochina, OD700, 1 h, primary screen (AID 1154). As to conditions: P. falciparum Indochina infected RBC osmotic lysis, higher = more signal, called active from +8 up or from −8 down.
The nature of assay [4]: plasmodial surface anion channel blockers, osmotic lysis – cell-based, P. falciparum Indochina, OD700, 2 h, primary screen (AID 1155).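 Note: lysis reports solute entry through the parasite surface anion channel PSAC.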 As to conditions: P. falciparum Indochina infected erythrocytes, higher = more signal, called active from +8 up or from −8 down.
The nature of assay [5]: changes in parasitized red cell lysis, either direction – P. falciparum Indochina, OD700, 3 h, PSAC antagonist project, primary screen (AID 1156). The conditions noted are these: P. falciparum-infected erythrocytes, osmotic lysis, higher = more signal, called active from +8 up or from −8 down.
Assay [6] can be described thus: plasmodial surface anion channel blockers, osmotic lysis – cell-based, P. falciparum Indochina, OD700, 18 h, primary screen (AID 1157). As to conditions: P. falciparum Indochina infected erythrocytes, osmotic lysis OD700, 18 h; higher = more signal, called active from +8 up or from −8 down.
A short description of assay [7]: S6 kinase pathway phospho-S6 level changes – cell-based, A549, cytoblot, luminescence, serum-stimulated, primary screen (AID 1158).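 Note: serum-stimulated A549 lung adenocarcinoma cells; signal is phosphorylated S6 detected by cytoblot immunostaining with HRP secondary.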 The conditions noted are these: 5 h, higher = more signal.
Assay [8] deals with NADPH oxidase 2 (Homo sapiens) (UniProt P04839). The experiment in a line: compounds shifting NOX2 Amplex Red fluorescence – cell-based, HEK293-NOX2, PMA-stimulated, NOX inhibitor project, primary screen (AID 1159). Note: test concentration not given here. As to conditions: 45 min, higher = more signal, called active from +8 up or from −8 down.
NADPH oxidase 2 (Homo sapiens), sequence (P04839 whole entry, looked up): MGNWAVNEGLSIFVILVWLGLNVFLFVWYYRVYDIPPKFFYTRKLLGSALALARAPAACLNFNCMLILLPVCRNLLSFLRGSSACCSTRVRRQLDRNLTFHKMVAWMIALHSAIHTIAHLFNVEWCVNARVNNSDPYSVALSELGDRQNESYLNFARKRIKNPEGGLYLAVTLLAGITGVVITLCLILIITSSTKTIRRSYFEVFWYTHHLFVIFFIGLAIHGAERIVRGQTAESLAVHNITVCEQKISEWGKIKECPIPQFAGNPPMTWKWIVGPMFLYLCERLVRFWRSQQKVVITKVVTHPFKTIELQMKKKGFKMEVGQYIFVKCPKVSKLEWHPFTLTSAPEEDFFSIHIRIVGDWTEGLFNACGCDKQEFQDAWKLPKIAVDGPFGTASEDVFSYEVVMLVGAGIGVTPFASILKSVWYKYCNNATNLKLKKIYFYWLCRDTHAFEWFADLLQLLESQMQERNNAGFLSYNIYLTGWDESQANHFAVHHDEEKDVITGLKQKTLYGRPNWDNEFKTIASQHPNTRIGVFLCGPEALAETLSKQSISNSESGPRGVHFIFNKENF
The target of assay [9] is NADPH oxidase 4 (Homo sapiens) (UniProt Q9NPH5). The experiment in a line: compounds shifting NOX4 Amplex Red fluorescence – cell-based, HEK293-NOX4, tetracycline-induced, NOX inhibitor project, primary screen (AID 1160). As to conditions: HEK293-NOX4, Amplex Red H2O2 fluorescence, 45 min; higher = more signal, called active from +8 up or from −8 down.
NADPH oxidase 4 (Homo sapiens), sequence (Q9NPH5 whole entry, looked up): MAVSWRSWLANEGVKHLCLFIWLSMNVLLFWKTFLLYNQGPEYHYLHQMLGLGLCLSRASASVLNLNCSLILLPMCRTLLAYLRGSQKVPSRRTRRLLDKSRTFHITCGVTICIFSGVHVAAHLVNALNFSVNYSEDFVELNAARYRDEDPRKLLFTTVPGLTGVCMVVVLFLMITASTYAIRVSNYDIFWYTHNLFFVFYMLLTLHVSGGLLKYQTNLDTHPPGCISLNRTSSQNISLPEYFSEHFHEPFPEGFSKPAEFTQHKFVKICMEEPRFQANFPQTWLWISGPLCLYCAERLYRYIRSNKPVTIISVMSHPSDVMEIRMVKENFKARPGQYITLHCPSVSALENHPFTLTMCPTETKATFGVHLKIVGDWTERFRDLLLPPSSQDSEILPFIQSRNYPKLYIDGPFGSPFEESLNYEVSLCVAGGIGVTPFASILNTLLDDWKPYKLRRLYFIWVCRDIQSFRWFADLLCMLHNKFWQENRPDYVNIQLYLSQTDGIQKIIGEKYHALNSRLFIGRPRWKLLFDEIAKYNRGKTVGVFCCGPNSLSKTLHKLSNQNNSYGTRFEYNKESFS
In assay [10] the target is NADPH oxidase 5 (Homo sapiens) (UniProt Q96PH1). The experiment in a line: compounds shifting NOX5 Amplex Red fluorescence – cell-based, HEK293-NOX5, NOX inhibitor project, primary screen (AID 1161). The conditions noted are these: HEK293-NOX5, ionomycin, 45 min, higher = more signal.
NADPH oxidase 5 (Homo sapiens), sequence (Q96PH1 whole entry, looked up): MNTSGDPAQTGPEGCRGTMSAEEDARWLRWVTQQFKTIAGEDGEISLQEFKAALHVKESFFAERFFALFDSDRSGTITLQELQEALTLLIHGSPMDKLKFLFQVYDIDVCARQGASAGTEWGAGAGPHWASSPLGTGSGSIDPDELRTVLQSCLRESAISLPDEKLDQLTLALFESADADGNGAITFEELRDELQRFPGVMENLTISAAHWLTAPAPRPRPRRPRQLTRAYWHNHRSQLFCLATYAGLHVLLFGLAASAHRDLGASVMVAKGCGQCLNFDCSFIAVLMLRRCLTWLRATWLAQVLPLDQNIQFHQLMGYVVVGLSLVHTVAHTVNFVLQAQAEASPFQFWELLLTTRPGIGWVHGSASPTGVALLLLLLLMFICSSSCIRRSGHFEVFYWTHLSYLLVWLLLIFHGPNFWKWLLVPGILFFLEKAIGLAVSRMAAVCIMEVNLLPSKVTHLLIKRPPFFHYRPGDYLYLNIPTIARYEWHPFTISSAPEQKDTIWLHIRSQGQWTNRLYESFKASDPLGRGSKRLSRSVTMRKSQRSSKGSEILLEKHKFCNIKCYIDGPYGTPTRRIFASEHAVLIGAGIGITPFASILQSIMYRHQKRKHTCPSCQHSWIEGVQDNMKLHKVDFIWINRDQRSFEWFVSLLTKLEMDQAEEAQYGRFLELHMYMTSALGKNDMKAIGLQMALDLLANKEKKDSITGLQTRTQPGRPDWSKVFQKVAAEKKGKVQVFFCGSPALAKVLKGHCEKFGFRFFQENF
A short description of assay [11]: compound effects on lung adenocarcinoma cell viability – A549, calcein-AM fluorescence, 48 h, basal, profiling panel (AID 1162). Note: test concentration not given here. The conditions noted are these: higher = more signal.
The nature of assay [12]: compound effects on differentiated 3T3-L1 adipocyte viability – cell-based, 3T3-L1 adipocytes, calcein-AM fluorescence, 48 h, basal, profiling panel (AID 1163). Note: test concentration not given here. As to conditions: 3T3-L1 adipocytes viability, higher = more signal.
Assay [13] is described as follows: compound effects on hepatocellular carcinoma cell viability – HepG2, calcein-AM fluorescence, 48 h, basal, profiling panel (AID 1164). Note: test concentration not given here. The conditions noted are these: higher = more signal.
Assay [14] in a line: compound effects on multiple myeloma cell viability – MM1S, calcein-AM fluorescence, 48 h, basal, profiling panel (AID 1165). Note: test concentration not given here. As to conditions: higher = more signal.
A short description of assay [15]: calcein-AM signal in unstimulated myeloma cells – cell-based, calcein-AM fluorescence, 48 h, PK04 Diversity Set, profiling panel (AID 1166).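 Note: cells grown under basal conditions without added stimulus; test concentration not given here.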 As to conditions: RPMI8226 myeloma viability, higher = more signal.
A short description of assay [16]: JC-1 mitochondrial signal, unstimulated HepG2 cells – cell-based, JC-1 fluorescence, 24 h, 100 nL compound, profiling panel (AID 1167). Note: test concentration not given here. The conditions noted are these: HepG2 mitochondrial potential, higher = more signal.
A short description of assay [17]: JC-1 mitochondrial signal, unstimulated adipocytes – cell-based, JC-1 fluorescence, 3T3-L1 adipocytes, 24 h, 100 nL compound, profiling panel (AID 1168). Note: test concentration not given here. The conditions noted are these: JC-1 mitochondrial fluorescence, higher = more signal, called active from +8 up or from −8 down.
Assay [18] in a line: JC-1 mitochondrial signal, unstimulated myeloma cells – cell-based, JC-1 fluorescence, RPMI8226, 24 h, 100 nL compound, profiling panel (AID 1169). Note: test concentration not given here. The conditions noted are these: JC-1 mitochondrial potential fluorescence, higher = more signal.
Assay [19] can be described thus: JC-1 mitochondrial signal, unstimulated MM1S myeloma – cell-based, JC-1 fluorescence, 24 h, 100 nL compound, profiling panel (AID 1170). Note: test concentration not given here. As to conditions: MM1S mitochondrial potential, higher = more signal.
Assay [20] is described as follows: resazurin metabolic signal in A549 cells – cell-based, resazurin fluorescence, 24 h, PK04 Diversity Set, profiling panel (AID 1171). Note: test concentration not given here. As to conditions: A549 viability, higher = more signal, called active from +8 up or from −8 down. On the technique in general: The colour change of resazurin is a common sign of viable cells or microbes.

Active and inactive are the calls of the source.

In the case of `C=C(COC)/C(=C/C[C@@H](OC(=O)c1ccncc1)c1ccc(CO)o1)c1cnc2ccccc2c1`, the z-score in [1] was 0.149 (inactive); in assay [3] it was 4.66 (inactive); in assay [4], 1.24 (inactive); in [5], 1 (inactive); in assay [6], 0.234 (inactive); in assay [7], -0.188. Moreover, the z-score in [8] is -0.627 (inactive); in assay [9], -1.24 (inactive); in assay [10], -1.54; in assay [11], -0.308; in assay [12], 0.513; in assay [13], -0.607. Also, the z-score was -0.164 in assay [14]; 0.575 in assay [15]; -0.65 in assay [16]; 0.654 (inactive) in assay [17]; 0.0268 in assay [18]; -0.151 in [19]. The z-score in assay [20] is 0.331 (inactive). For the same compound, the composite z-score in assay [2] came out at 0.471.
In the case of `CCCNC(=O)[C@@]1(c2ccc([N+](=O)[O-])cc2)CC(=O)N(C2CCCCC2)[C@@H]1c1ccc(CO)cc1I`, the z-score in assay [1] is -0.123 (inactive); in assay [3], 19.3 (active); in [4], 3.4 (inactive); in assay [5], 3.38 (inactive); in [6], 0.722 (inactive); in assay [7], -0.275. The z-score was 1.02 (inactive) in [8]; 0.187 (inactive) in [9]; 1.16 in assay [10]; -0.165 in assay [11]; -0.599 in [12]; -0.451 in [13]. For the same compound, the z-score in [14] is -3.22; in assay [15], -1.01; in assay [16], 0.22; in assay [17], -1.13 (inactive); in assay [18], -0.677; in assay [19] it was -1.11. Besides, the z-score in [20] is 0.72 (inactive). In assay [2], the composite z-score was determined as 0.317.
As to `C[C@]1(C(=O)O)c2ccccc2C(=O)N(Cc2ccccc2)[C@H]1c1ccc(CO)cc1`, the z-score in [1] was 0.576 (inactive); in [3] it was 3.5 (inactive); in assay [4] it was 0.52 (inactive); in assay [5] it was 1.06 (inactive); in assay [6], 0.548 (inactive); in assay [7], -0.0555. Besides, the z-score in [8] was 0.67 (inactive); in assay [9] it was 0.917 (inactive); in [10], 0.42; in [11], 0.277; in assay [12], 0.504; in assay [13] it was 0.67. Moreover, the z-score was 0.132 in assay [14]; 0.0631 in assay [15]; 1.33 in assay [16]; 0.114 (inactive) in [17]; -0.768 in [18]; 0.161 in [19]. In [20], the z-score was 1.08 (inactive). This compound also gave a composite z-score in assay [2] of -0.147.
In the case of `Cc1ccc(F)cc1S(=O)(=O)N[C@@H]1CCN(Cc2ccc(OC(C)C)cc2)C1`, the z-score in assay [1] was -19.2 (active); in [3] it was 2.14 (inactive); in [4] it was 0.45 (inactive); in [5] it was -0.11 (inactive); in assay [6], 0.673 (inactive); in [7] it was -0.157. Besides, the z-score in [8] is -0.681 (inactive); in assay [9], -0.987 (inactive); in assay [10], -1.62; in assay [11], 0.0197; in [12], -0.382; in assay [13] it was -0.867. Besides, the z-score in assay [14] was -2.58; in [15] it was -0.974; in assay [16], -1.41; in assay [17], 0.0582 (inactive); in [18] it was 0.0721; in [19] it was -1.87. In [20], the z-score was -0.26 (inactive). The compound further displayed a composite z-score in [2] of -0.186.
In the case of `CCOC(=O)C[C@H]1[C@H](OC(=O)c2ccccc2-c2ccccc2)[C@@H](NC(=O)c2ccc3ccccc3n2)c2cc(OCCCO)ccc2N1C(=O)c1ccc2ccccc2n1`, the z-score in [1] is 1.17 (inactive); in assay [3], 3.67 (inactive); in [4], -0.774 (inactive); in assay [5], -1.88 (inactive); in assay [6] it was -2.15 (inactive); in assay [7], 0.112. For the same compound, the z-score in [8] is 1.18 (inactive); in assay [9], 1.07 (inactive); in assay [10], 2.5; in assay [11], 0.923; in assay [12], 1.65; in [13] it was 0.877. Besides, the z-score in assay [14] was 0.497; in assay [15] it was -0.237; in [16], 2.39; in assay [17] it was 0.309 (inactive); in assay [18] it was 0.356; in assay [19] it was -0.845. Besides, the z-score in assay [20] is 0.545 (inactive). For the same compound, the composite z-score in [2] was -0.0747.
`[N-]=[N+]=NCc1ccccc1C[C@@]1(C(=O)N2CCCCC2)N=C(c2ccc(OCCCO)cc2)O[C@@H]1c1ccccc1N=[N+]=[N-]`: the z-score in assay [1] is 0.842 (inactive); in assay [3], 31.2 (active); in assay [4], 30.4 (active); in [5], 2.6 (inactive); in assay [6], 3.27 (inactive); in [7], -0.0417. Besides, the z-score was 1.2 (inactive) in assay [8]; -0.0332 (inactive) in assay [9]; -1.27 in [10]; -0.0222 in [11]; 1.03 in assay [12]; 0.471 in assay [13]. In addition, the z-score in [14] was -3.11; in assay [15], -3.21; in assay [16] it was 0.821; in assay [17], 0.636 (inactive); in assay [18] it was -1.25; in assay [19] it was -1.14. Further, in assay [20], the z-score was 0.0861 (inactive). The composite z-score in assay [2] was -0.126.
Turning to `C[N+](C)(C)CCCC[C@@H]1NC(=O)[C@@H]2C[C@H](C(=O)O)[C@H](c3ccc(O)cc3)N2C1=O`, the z-score in assay [1] is -0.105 (inactive); in assay [3] it was 0.277 (inactive); in assay [4], 0.156 (inactive); in assay [5], -0.0003 (inactive); in assay [6], 0.0583 (inactive); in assay [7] it was 0.423. In addition, the z-score in assay [8] is -0.0831 (inactive); in assay [9], -0.223 (inactive); in [10], 0.903; in assay [11], -0.643; in [12] it was 0.422; in assay [13], 0.914. Moreover, the z-score in [14] was 0.379; in assay [15], -0.0923; in assay [16], 0.0942; in assay [17], -0.907 (inactive); in [18], -0.142; in [19], -0.454. Moreover, in [20], the z-score was -0.246 (inactive). In addition, the composite z-score in [2] was -0.248.
Turning to `CC(C)C(=C=CC[C@H](O)c1ccc(OCCO)cc1)C[C@H](O)c1cc(Cl)cc(Cl)c1O`, the z-score in assay [1] was 0.049 (inactive); in [3], 19.4 (active); in [4], 3.7 (inactive); in [5], 1.44 (inactive); in assay [6], 1.24 (inactive); in assay [7], -0.173. For the same compound, the z-score is 0.532 (inactive) in assay [8]; -0.473 (inactive) in assay [9]; -1.36 in assay [10]; 0.648 in assay [11]; 0.831 in assay [12]; -0.627 in assay [13]. Moreover, the z-score in assay [14] is -3.41; in [15] it was -3.74; in assay [16], -1.77; in [17], -0.132 (inactive); in assay [18], -0.124; in [19], -0.66. Further, the z-score in [20] is 0.885 (inactive). This compound also displayed a composite z-score in [2] of 0.121.
As to `CC(=O)N1Cc2ccccc2C[C@]2(N=C(c3ccc(OCCCO)cc3)O[C@@H]2c2ccccc2)C1=O`, the z-score in assay [1] was 1.23 (inactive); in assay [3], 26 (active); in assay [4] it was 16.1 (active); in [5], 1.17 (inactive); in assay [6], 3.32 (inactive); in assay [7], 0.463. Further, the z-score in assay [8] was -1.31 (inactive); in assay [9], 0.13 (inactive); in [10], -1.9; in [11], -1.07; in assay [12], 0.749; in [13] it was -0.351. The z-score in assay [14] is -2.28; in [15] it was -3.5; in [16] it was 0.462; in [17] it was -0.202 (inactive); in assay [18] it was -0.954; in assay [19], -0.637. Further, the z-score in assay [20] is -2.76 (inactive). In assay [2], this compound gave a composite z-score of -0.0536.

The values are drawn from PubChem BioAssay.
